Test results taken from PubChem BioAssay AID1159580 (chemical genetic matrix, 2015).
Among all 5,500 compounds or so, about 2,000 (36%) were called active. Inconclusive results (about 18%) are left out. No stated cut-off is given here; in the data, active means normalized growth mostly below about 0.91 (no sharp cut-off); inconclusive means no clear call, values can overlap the other calls; inactive means mostly above about 0.92. Some of the results follow.

Assay: chemical genetic growth profiling, strain panel (AID 1159580);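 further: tested at 20 µM; growth read once vehicle control cultures reached saturation at 30 °C; 1 = growth at the plate median or of vehicle wells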
Settings: growth OD

Measured: normalized growth

CCCCOC(=O)c1ccccc1C(=O)OCc1ccccc1
inactive: S. cerevisiae deletion strains, locus YAL013W, strain DEP1, stronger effect = lower value 0.988 | S. cerevisiae deletion strains, locus YBR021W, strain FUR4, stronger effect = lower value 0.965 | S. cerevisiae deletion strains, locus YBR229C, strain ROT2, stronger effect = lower value 0.987 | S. cerevisiae deletion strains, locus YCL029C, strain bik1, stronger effect = lower value 0.957 | S. cerevisiae deletion strains, locus YDL035C, strain GPR1, stronger effect = lower value 0.956 | S. cerevisiae deletion strains, locus YDL074C, strain BRE1, stronger effect = lower value 0.971 | S. cerevisiae deletion strains, locus YDL101C, strain DUN1, stronger effect = lower value 0.99 | S. cerevisiae deletion strains, locus YDL134C, strain PPH21, stronger effect = lower value 0.986 | S. cerevisiae deletion strains, locus YDL185W, strain tfp1, stronger effect = lower value 0.961 | S. cerevisiae deletion strains, locus YDL192W, strain arf1, stronger effect = lower value 0.972 | S. cerevisiae deletion strains, locus YDR101C, strain arx1, stronger effect = lower value 0.971 | S. cerevisiae deletion strains, locus YDR150W, strain NUM1, stronger effect = lower value 0.947 | S. cerevisiae deletion strains, locus YDR162C, strain NBP2, stronger effect = lower value 0.975 | S. cerevisiae deletion strains, locus YDR318W, strain mcm21, stronger effect = lower value 0.967 | S. cerevisiae deletion strains, locus YDR388W, stronger effect = lower value 0.95 | S. cerevisiae deletion strains, locus YDR502C, strain sam2, stronger effect = lower value 0.966 | S. cerevisiae deletion strains, locus YEL061C, strain CIN8, stronger effect = lower value 0.989 | S. cerevisiae deletion strains, locus YER110C, stronger effect = lower value 0.968 | S. cerevisiae deletion strains, locus YER155C, strain BEM2, stronger effect = lower value 0.968 | S. cerevisiae deletion strains, locus YER167W, strain BCK2, stronger effect = lower value 0.983 | S. cerevisiae deletion strains, locus YGL078C, strain dbp3, stronger effect = lower value 0.968 | S. cerevisiae deletion strains, locus YGL086W, strain mad1, stronger effect = lower value 0.975 | S. cerevisiae deletion strains, locus YGL248W, strain PDE1, stronger effect = lower value 0.993 | S. cerevisiae deletion strains, locus YGR078C, strain PAC10, stronger effect = lower value 0.97 | S. cerevisiae deletion strains, locus YGR135W, strain pre9, stronger effect = lower value 0.972 | S. cerevisiae deletion strains, locus YGR229C, strain SMI1, stronger effect = lower value 0.895 | S. cerevisiae deletion strains, locus YGR252W, strain gcn5, stronger effect = lower value 0.994 | S. cerevisiae deletion strains, locus YHR030C, strain SLT2, stronger effect = lower value 0.981 | S. cerevisiae deletion strains, locus YHR079C, strain IRE1 (second series), stronger effect = lower value 0.966 | S. cerevisiae deletion strains, locus YHR094C, strain hxt1, stronger effect = lower value 0.965 | S. cerevisiae deletion strains, locus YHR129C, strain ARP1, stronger effect = lower value 0.983 | S. cerevisiae deletion strains, locus YHR200W, strain rpn10, stronger effect = lower value 0.978 | S. cerevisiae deletion strains, locus YIL066C, strain RNR3, stronger effect = lower value 0.929 | S. cerevisiae deletion strains, locus YIL073C, strain SPO22, stronger effect = lower value 0.821 | S. cerevisiae deletion strains, locus YIL125W, strain kgd1, stronger effect = lower value 0.978 | S. cerevisiae deletion strains, locus YIR030C, strain dcg1, stronger effect = lower value 0.965 | S. cerevisiae deletion strains, locus YJL095W, strain BCK1, stronger effect = lower value 0.994 | S. cerevisiae deletion strains, locus YJL134W, strain LCB3, stronger effect = lower value 0.968 | S. cerevisiae deletion strains, locus YJL168C, strain set2, stronger effect = lower value 0.974 | S. cerevisiae deletion strains, locus YJL187C, strain SWE1 (second series), stronger effect = lower value 0.971 | S. cerevisiae deletion strains, locus YJR043C, strain POL32, stronger effect = lower value 0.989 | S. cerevisiae deletion strains, locus YJR075W, strain HOC1, stronger effect = lower value 0.98 | S. cerevisiae deletion strains, locus YKL009W, strain mrt4, stronger effect = lower value 0.94 | S. cerevisiae deletion strains, locus YKL068W, stronger effect = lower value 0.964 | S. cerevisiae deletion strains, locus YKL085W, strain MDH1 (second series), stronger effect = lower value 0.973 | S. cerevisiae deletion strains, locus YKL085W, strain MDH1, stronger effect = lower value 0.973 | S. cerevisiae deletion strains, locus YKL190W, strain CNB1, stronger effect = lower value 0.979 | S. cerevisiae deletion strains, locus YKR001C, strain vps1, stronger effect = lower value 0.959 | S. cerevisiae deletion strains, locus YLR039C, strain RIC1, stronger effect = lower value 0.934 | S. cerevisiae deletion strains, locus YLR058C, strain SHM2, stronger effect = lower value 0.974 | S. cerevisiae deletion strains, locus YLR102C, strain apc9, stronger effect = lower value 0.971 | S. cerevisiae deletion strains, locus YLR262C, strain YPT6, stronger effect = lower value 0.858 | S. cerevisiae deletion strains, locus YLR268W, strain sec22, stronger effect = lower value 0.968 | S. cerevisiae deletion strains, locus YLR330W, strain CHS5, stronger effect = lower value 0.987 | S. cerevisiae deletion strains, locus YLR342W, strain FKS1 (second series), stronger effect = lower value 0.952 | S. cerevisiae deletion strains, locus YLR371W, strain rom2, stronger effect = lower value 0.97 | S. cerevisiae deletion strains, locus YLR418C, strain cdc73, stronger effect = lower value 0.976 | S. cerevisiae deletion strains, locus YML016C, strain PPZ1, stronger effect = lower value 0.996 | S. cerevisiae deletion strains, locus YML032C, strain rad52, stronger effect = lower value 0.964 | S. cerevisiae deletion strains, locus YML124C, strain tub3, stronger effect = lower value 0.956 | S. cerevisiae deletion strains, locus YMR078C, strain ctf18, stronger effect = lower value 0.957 | S. cerevisiae deletion strains, locus YMR223W, strain ubp8, stronger effect = lower value 0.957 | S. cerevisiae deletion strains, locus YMR263W, strain SAP30, stronger effect = lower value 0.973 | S. cerevisiae deletion strains, locus YMR307W, strain GAS1, stronger effect = lower value 0.718 | S. cerevisiae deletion strains, locus YNL067W, strain RPL9B, stronger effect = lower value 0.979 | S. cerevisiae deletion strains, locus YNL128W, strain TEP1, stronger effect = lower value 0.985 | S. cerevisiae deletion strains, locus YNL153C, strain GIM3, stronger effect = lower value 0.981 | S. cerevisiae deletion strains, locus YNL233W, strain BNI4, stronger effect = lower value 0.998 | S. cerevisiae deletion strains, locus YNL250W, strain rad50, stronger effect = lower value 0.968 | S. cerevisiae deletion strains, locus YNL271C, strain bni1, stronger effect = lower value 0.973 | S. cerevisiae deletion strains, locus YNL298W, strain CLA4, stronger effect = lower value 0.949 | S. cerevisiae deletion strains, locus YNL307C, strain MCK1, stronger effect = lower value 0.915 | S. cerevisiae deletion strains, locus YNL322C, strain KRE1, stronger effect = lower value 0.981 | S. cerevisiae deletion strains, locus YNR052C, strain pop2, stronger effect = lower value 0.964 | S. cerevisiae deletion strains, locus YOL006C, strain TOP1, stronger effect = lower value 0.838 | S. cerevisiae deletion strains, locus YOL012C, strain htz1 0.742 | S. cerevisiae deletion strains, locus YOL147C, strain pex11, stronger effect = lower value 0.964 | S. cerevisiae deletion strains, locus YOR061W, strain CKA2, stronger effect = lower value 0.984 | S. cerevisiae deletion strains, locus YOR069W, strain VPS5, stronger effect = lower value 0.982 | S. cerevisiae deletion strains, locus YOR136W, strain idh2, stronger effect = lower value 0.972 | S. cerevisiae deletion strains, locus YOR144C, strain elg1, stronger effect = lower value 0.962 | S. cerevisiae deletion strains, locus YOR184W, strain ser1, stronger effect = lower value 0.931 | S. cerevisiae deletion strains, locus YOR316C, strain cot1, stronger effect = lower value 0.972 | S. cerevisiae deletion strains, locus YPL055C, strain LGE1, stronger effect = lower value 0.957 | S. cerevisiae deletion strains, locus YPL241C, strain CIN2, stronger effect = lower value 0.979 | S. cerevisiae deletion strains, locus YPR119W, strain clb2, stronger effect = lower value 0.955 | S. cerevisiae deletion strains, locus YPR141C, strain kar3, stronger effect = lower value 0.959 | S. cerevisiae deletion strains, locus YPR163C, strain tif3, stronger effect = lower value 0.963 | S. cerevisiae deletion strains, locus YPR167C, strain met16, stronger effect = lower value 0.98 | S. cerevisiae deletion strains, strain wtn01, stronger effect = lower value 0.96 | S. cerevisiae strains, strain wild type, stronger effect = lower value 0.981
